A selection: hits, their analogues and other compounds. The true share with any hit is near 19%.
Shiga toxin inh – A qHTS for Small Molecule Inhibitors of Shiga Toxin | actives 9.2% (n = 290,000) | Vero cells, Shiga toxin protein synthesis inhibition reporter | AID 2315, 2010 | inhibition, % at 38.7 µM; in the data active = inhibition mostly above about 28%, no sharp cut-off; inactive = mostly below about 43%
AMA1 RON2 block – qHTS for Inhibitors of AMA1-RON; Towards Development of Antimalarial Drug Lead: Primary Screen | AlphaScreen AMA1-biotinylated RON2 peptide binding | Plasmodium falciparum AMA1 (3D7) - RON2 peptide interaction | Potency, µM (titrated, usually from 58.2 µM), most hits filed as inhibitors | AID 720542, 2013 | actives 0.2% (n = 360,000); note: nearly all actives have a fitted effect of over 45% in size
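AMA1 (3D7) with his tag at 25 nM final met compounds first, then biotinylated RON2 peptide at 25 nM; detection used donor plus acceptor beads, 10 µg/mL apiece, read by AlphaScreen after 30 min at room temperature.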
SARS PLpro yeast – qHTS of Yeast-based Assay for SARS-CoV PLP; S. cerevisiae expressing SARS-CoV PLpro, growth rescue; Potency, µM (highest dose often 32.9 µM), usual class: activators; AID 485353, 2010; actives 0.19% (n = 330,000); calls by dose curve; note: nearly all actives have a fitted effect of over 55% in size
Pf growth 96h – Primary qHTS for delayed death inhibitors of the malarial parasite plastid, 96 hour incubation; P. falciparum luciferase reporter growth, 96 h; Potency, µM (doses to about 28.7 µM), hits mostly inhibitors; actives 6.9% (n = 320,000)
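Delayed-death screen, second-generation endpoint: infected erythrocytes, 2% hematocrit, 0.05% parasitemia final; 96 hours at 37 C, 5% CO2; luciferase detection reagent; luminescence decrease equals reduced growth.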
Pf growth 48h – Primary qHTS for delayed death inhibitors of the malarial parasite plastid, 48 hour incubation | P. falciparum luciferase growth in erythrocytes, 48 h | Potency, µM (top dose mostly 28.7 µM), usual class: inhibitors | actives 5.9% (n = 310,000)
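Luciferase-expressing P. falciparum in infected erythrocytes (2% hematocrit, 0.1% parasitemia final) in RPMI 1640/0.5% Albumax were exposed to compound for 48 hours at 37 C, 5% CO2; growth read as luminescence.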
CHX counter – Cycloheximide Counterscreen for Small Molecule Inhibitors of Shiga Toxin; actives 12% (n = 300,000); cell reporter, cycloheximide protein synthesis inhibition counterscreen; max response, %; in the data active = max response mostly above about 13%, no sharp cut-off; inactive = mostly below about 14%; note: read at 38.3 µM for the half of the compounds with a filed dose
Hits are given with their value; [ ] = another dose, or the depositor's remark. Unless noted, calls come from the whole dose curve; as a rule, active = well fitted curve in the direction sought with a large enough effect; inconclusive = small, poorly fitted or top-dose-only effect, or another doubt; inactive = no such curve, though single readings can be large; an effect the other way counts as inactive or inconclusive.

What do the screens show for `COCCNC(=O)C1(C)CCCN(C(=O)c2cccnc2SC)C1` (configuration not stated)?
AMA1 RON2 block: inactive

What do the screens show for `O=C(NCc1ccccc1)c1cc(C2COCCN2C(=O)C2CC2)on1` (configuration not stated)?
AMA1 RON2 block: inactive

Results for COc1ccccc1-c1nnc(Sc2nc([N+](=O)[O-])nn2C)o1 ?
Shiga toxin inh: inactive; AMA1 RON2 block: inactive; SARS PLpro yeast: inactive; Pf growth 96h: 1.85µM; CHX counter: inactive

How did C=CCNC(=O)C1CC(=O)N(c2ccc(OCc3ccccc3Cl)cc2)C1 (configuration not stated) do in these assays?
Shiga toxin inh: 33; AMA1 RON2 block: inactive; SARS PLpro yeast: inactive; Pf growth 96h: inconclusive; Pf growth 48h: inactive; CHX counter: 33

How did C(=N\Nc1ccccc1)/c1nc2ccccc2s1 do in these assays?
Shiga toxin inh: 134.7; AMA1 RON2 block: inactive; SARS PLpro yeast: inactive; Pf growth 96h: inactive; Pf growth 48h: inactive; CHX counter: 64.1

Results for Cc1nnsc1C(=O)Nc1ccc(Cl)cc1Cl ?
Shiga toxin inh: inactive; AMA1 RON2 block: inactive; SARS PLpro yeast: inactive; Pf growth 96h: inactive; Pf growth 48h: inactive; CHX counter: inactive

Results for CCc1nc2ccc(C(=O)NCCc3ccco3)cc2nc1CC ?
Shiga toxin inh: 65; AMA1 RON2 block: inactive; SARS PLpro yeast: inactive; Pf growth 96h: inconclusive; Pf growth 48h: inactive; CHX counter: 45

Results for CC1CN(S(=O)(=O)c2ccc(CN3C(=O)c4cccnc4C3=O)cc2)c2ccccc2O1 (configuration not stated) ?
Shiga toxin inh: inactive; AMA1 RON2 block: inactive; SARS PLpro yeast: inactive; Pf growth 96h: inconclusive; Pf growth 48h: inactive; CHX counter: inactive

What do the screens show for `CC(C)c1ccc(-c2c(C#N)c(N)nc(SCC(=O)N3CCCCC3)c2C#N)cc1`?
Shiga toxin inh: inactive; AMA1 RON2 block: inactive; SARS PLpro yeast: inactive; Pf growth 96h: inconclusive; CHX counter: inactive

What do the screens show for `O=C(/C=C/c1cccc(Cl)c1)Nn1c(-c2cccs2)nc2ccccc2c1=O`?
Shiga toxin inh: inactive; AMA1 RON2 block: inactive; SARS PLpro yeast: inactive; Pf growth 96h: 2.08µM; Pf growth 48h: inactive; CHX counter: inactive

Results for COc1cc(C=O)cc(OC)c1OS(=O)(=O)c1ccc(NC(C)=O)cc1 ?
Shiga toxin inh: inactive; AMA1 RON2 block: inactive; SARS PLpro yeast: inactive; Pf growth 96h: 4.1µM; Pf growth 48h: inactive; CHX counter: inactive

What do the screens show for `CCN1C(=O)[C@H]2[C@@H](c3ccc(OC)cc3)N3C(=O)CN(CCOC)C(=O)[C@@]3(Cc3ccccc3)[C@H]2C1=O`?
Shiga toxin inh: inactive; AMA1 RON2 block: inactive; SARS PLpro yeast: inactive; Pf growth 96h: inactive; Pf growth 48h: inconclusive; CHX counter: inactive

What do the screens show for `Nc1nc(CN2CCN(c3ccccc3)CC2)nc(N2CCCc3ccccc32)n1`?
Shiga toxin inh: inactive; AMA1 RON2 block: inactive; SARS PLpro yeast: inactive; Pf growth 96h: 9.3µM; Pf growth 48h: inconclusive; CHX counter: inactive

How did O=C(Cn1c(=S)[nH]c2ccccc2c1=O)N1CCC2(CC1)OCCO2 do in these assays?
Shiga toxin inh: inactive; AMA1 RON2 block: inactive; SARS PLpro yeast: inactive; Pf growth 96h: inactive; Pf growth 48h: inactive; CHX counter: inactive

Results for COc1cccc(C2CC(c3cccs3)=NN2C(=S)Nc2ccccc2)c1OC (configuration not stated) ?
Shiga toxin inh: inactive; AMA1 RON2 block: inactive; SARS PLpro yeast: inactive; Pf growth 96h: inactive; Pf growth 48h: inconclusive; CHX counter: inactive

How did Cc1cccc(Nc2nc(NCCCN3CCOCC3)nc(N)c2[N+](=O)[O-])c1 do in these assays?
Shiga toxin inh: inactive; AMA1 RON2 block: inactive; SARS PLpro yeast: inactive; Pf growth 96h: inconclusive; Pf growth 48h: 15µM; CHX counter: inactive

How did CC(C)(C)Sc1ccc([N+](=O)[O-])cc1C(=O)Nc1ccncc1 do in these assays?
Shiga toxin inh: 52; AMA1 RON2 block: inactive; SARS PLpro yeast: inactive; Pf growth 96h: 0.93µM; Pf growth 48h: inconclusive; CHX counter: inactive

Results for CSc1nc(=NC(C)=O)ss1 ?
Shiga toxin inh: 68; AMA1 RON2 block: inactive; SARS PLpro yeast: inactive; Pf growth 96h: 5.2µM; Pf growth 48h: inactive; CHX counter: 33

What do the screens show for `COc1ccc(C(=O)COC(=O)c2ccc(NC(=O)c3ccccc3)cc2)cc1`?
Shiga toxin inh: inactive; AMA1 RON2 block: inactive; SARS PLpro yeast: inactive; Pf growth 96h: inactive; Pf growth 48h: inactive; CHX counter: inactive

Results for Cc1ccc2sc(N(CCCN(C)C)C(=O)CCS(=O)(=O)c3ccccc3)nc2c1C ?
Shiga toxin inh: inactive; AMA1 RON2 block: inactive; SARS PLpro yeast: inactive; Pf growth 96h: 6.6µM; Pf growth 48h: inactive; CHX counter: inactive

How did Cc1cc(C)c(NC(=O)C2CCN(S(C)(=O)=O)CC2)c(C)c1 do in these assays?
AMA1 RON2 block: inactive

Results for COc1ccc(C2CC(c3ccccc3)=NN2C(=O)CCC(=O)O)cc1 (configuration not stated) ?
Shiga toxin inh: inactive; AMA1 RON2 block: inactive; SARS PLpro yeast: inactive; Pf growth 96h: inactive; Pf growth 48h: inactive; CHX counter: inactive

Results for CCC(CC)c1ncc[nH]1 ?
Shiga toxin inh: inactive; AMA1 RON2 block: inactive; SARS PLpro yeast: inactive; Pf growth 96h: inconclusive; Pf growth 48h: inactive; CHX counter: inactive

Results for CCCCCCSc1ccc([C@@H]2[C@H]3C(=O)N(CC)C(=O)[C@H]3[C@]3(C(=O)OC)CCCCN23)cc1OC ?
AMA1 RON2 block: inactive; SARS PLpro yeast: inactive

Results for Cc1cc(N2C(=O)C(O)=C(C(=O)c3cccs3)C2c2ccc(F)cc2)no1 (configuration not stated) ?
Shiga toxin inh: inactive; AMA1 RON2 block: inactive; SARS PLpro yeast: inactive; Pf growth 96h: inactive; Pf growth 48h: inactive; CHX counter: inactive

Results for COc1ccc(S(=O)NC2CCCCC2)c(OC)c1C (configuration not stated) ?
Shiga toxin inh: inactive; AMA1 RON2 block: inactive; SARS PLpro yeast: inactive; Pf growth 96h: inactive; Pf growth 48h: inactive; CHX counter: inactive

Results for CC(C)Cc1nnc(NC(=O)c2cc([N+](=O)[O-])ccc2N2CCOCC2)s1 ?
Shiga toxin inh: inactive; AMA1 RON2 block: inactive; SARS PLpro yeast: inactive; Pf growth 96h: inactive; Pf growth 48h: inactive; CHX counter: 19

How did CCOC(=O)CN1C(=O)c2ccccc2C1=O do in these assays?
Shiga toxin inh: inactive; AMA1 RON2 block: inactive; SARS PLpro yeast: inactive; Pf growth 48h: inactive; CHX counter: inactive

Results for O=C(Cn1nnc(-c2cccs2)n1)NCc1ccco1 ?
Shiga toxin inh: 51.5; AMA1 RON2 block: inactive; SARS PLpro yeast: inactive; Pf growth 96h: inactive; Pf growth 48h: inactive; CHX counter: 12.2

Results for Cc1ccc(-c2c(C#N)c(N)nc3c2CCCC3)o1 ?
Shiga toxin inh: inactive; AMA1 RON2 block: inactive; SARS PLpro yeast: inactive; Pf growth 96h: inconclusive; Pf growth 48h: 10µM; CHX counter: inactive
